From PubChem
Most compounds without a hit are left out; they make up all but 3.2% or so of the library.
SKN-1 inh: suppressors of acrylamide-induced Pgst-4::GFP reporter in worms, primary screen, SKN-1 inhibitor project, whole organism, uHTS, GFP/RFP fluorescence ratio, strain VP596; inhibition, % at 21.8 µM; C. elegans VP596 Pgst-4::GFP/RFP ratio, 24 h; hit rate 0.49% among 360,000;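 active means interference check ratio from 0.5 to 1.5 plus GFP to RFP signal ratio inhibition reaching or exceeding a fixed threshold, cut at about 30% in these data, passing the limit was not always enough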
MEKK2mut PB1 HTS: MEK5 binding signal on mutant MEKK2 PB1, primary screen, biochemical, multiplex bead flow cytometry, Alexa488-MEK5. percent response, % at 10 µM. hit rate 0.35% among 290,000. Alexa488-MEK5 binding to MEKK2 mutant; in the data active means percent response above about 24%, passing the limit was not always enough
MEKK2 WT-MEK5: modulators of MEK5 binding to wildtype MEKK2, primary screen, biochemical, multiplex bead flow cytometry, Alexa488-MEK5. Mitogen-activated protein kinase kinase kinase 2 (Homo sapiens), Q9Y2U5. Alexa488-MEK5 binding to MEKK2 WT; actives lie on both sides. binding response (% of control), % at 10 µM. hit rate 1.1% among 290,000; in the data active means binding response below about 67% or above about 130%
MEKK3 PB1 HTS: modulators of MEKK3-MEK5 PB1 binding, primary screen, biochemical, wildtype MEKK3, multiplex bead flow cytometry, Alexa488-MEK5; bead-based flow cytometry, Alexa488-MEK5 binding to MEKK3; actives lie on both sides; 0 = blocked by unlabeled MEK5, 100 = vehicle; binding response (% of control), % at 10 µM; hit rate 1.4% among 290,000;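 active means binding response more than 3 SD above or below the average of its plate-row segment, actives on both sides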;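 further: Alexa488 bead fluorescence after subtracting the streptavidin-only scavenger bead signal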
Target sequence (Q99759 whole entry, looked up): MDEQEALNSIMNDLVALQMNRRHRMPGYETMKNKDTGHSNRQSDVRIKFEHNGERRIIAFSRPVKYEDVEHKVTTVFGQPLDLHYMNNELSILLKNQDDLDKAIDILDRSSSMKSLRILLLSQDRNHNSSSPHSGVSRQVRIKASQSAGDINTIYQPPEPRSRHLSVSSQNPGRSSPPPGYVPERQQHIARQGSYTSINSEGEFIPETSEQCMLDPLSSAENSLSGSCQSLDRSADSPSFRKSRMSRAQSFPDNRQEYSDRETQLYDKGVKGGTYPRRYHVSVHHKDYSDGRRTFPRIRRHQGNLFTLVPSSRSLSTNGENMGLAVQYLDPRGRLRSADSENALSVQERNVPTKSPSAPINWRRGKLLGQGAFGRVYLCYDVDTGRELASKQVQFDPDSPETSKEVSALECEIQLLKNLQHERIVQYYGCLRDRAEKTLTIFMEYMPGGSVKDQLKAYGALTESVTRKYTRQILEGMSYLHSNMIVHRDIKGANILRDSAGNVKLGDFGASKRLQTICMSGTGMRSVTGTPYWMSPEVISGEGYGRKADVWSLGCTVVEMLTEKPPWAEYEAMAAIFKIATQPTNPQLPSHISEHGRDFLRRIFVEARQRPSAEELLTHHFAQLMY
NRP1-CendR mod: modulators of CendR peptide binding to NRP-1, primary screen, biochemical, fluorescence polarization, uHTS; Neuropilin-1 (Homo sapiens), O14786; FAM-RPARPAR peptide binding to NRP-1; inhibition, % at 25 µM; hit rate 0.85% among 360,000; AID 602438, 2012;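 active means inhibition or corrected inhibition above about 18%, plus a signal ratio from 0.5 to 1.5, limit read from the data, passing the limit was not always enough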
MEKK2wt confirm: modulators of MEK5 binding to wildtype MEKK2, confirmation, biochemical, single concentration, multiplex bead flow cytometry; shares compounds with MEKK3 PB1 HTS; Alexa488-MEK5 binding to MEKK2 WT; actives lie on both sides; binding response (% of control), % at 10 µM; hit rate 2.4% among 5,900; in the data active means binding response below about 16% or above about 210%; inactive means in between
MEKK2mut confirm: mutant MEKK2 PB1-MEK5 binding signal retest – biochemical, single concentration, multiplex bead flow cytometry, confirmation; shares compounds with MEKK3 PB1 HTS; Alexa488-MEK5 binding to MEKK2 mutant; percent response, % at 10 µM; hit rate 2% among 5,900; AID 1893, 2009; in the data active means percent response mostly above about 71%, no sharp cut-off; inactive means mostly below about 38%;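 further: higher means compound restores mutant binding toward wildtype level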
MEKK3 confirm: MEKK3 wild-type PB1 binding to MEK5, inhibitors, confirmation, biochemical, bead multiplex flow cytometry, single concentration, wildtype; shares compounds with MEKK3 PB1 HTS; Alexa488-MEK5 binding to MEKK3; active compounds read low; binding response (% of control), % at 10 µM; hit rate 1.8% among 5,900;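 active means binding response below 72% of control, or above a set upper limit, though filed actives all read lower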;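 further: lower values mean stronger disruption of MEK5 binding to MEKK3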
Of the large screens only hits and unclear results are named; the others gave an inactive call (follow-up assays come after a bar, where shown); [ ] = another dose, or the depositor's remark.

COc1ccc2cc3cc(C(=O)NCCN4CCc5ccccc5C4)sc3nc2c1	none
Cc1ccc(OCC(=O)c2cc(C)n(Cc3cccs3)c2C)c([N+](=O)[O-])n1	none
CCCCN(C)C(=O)c1ccc(Nc2nc(C(N)Cc3ccc(C(F)(F)F)cc3)cs2)nc1 (stereo not drawn)	none (no result: MEKK2mut PB1 HTS, MEKK2 WT-MEK5, MEKK3 PB1 HTS)
COC(=O)c1c(-c2cccnc2)csc1NC(=O)c1ccc2c(c1)OCO2	none
O=C(Nc1ccc(Cl)cc1)NC1CCCC1Cc1ccco1 (stereo not drawn)	none
Cc1cc(N/N=C/c2cccc(F)c2)nc(NCc2ccccc2)n1	MEKK2 WT-MEK5 140 | MEKK2wt confirm inactive | MEKK2mut confirm inactive | MEKK3 confirm inactive
CCCCC1=CC2=C(c3ccco3)C(=O)C(C)(OC(=O)c3ccc(OC)cc3)C(=O)C2=CN1CCN1CCOCC1 (stereo not drawn)	MEKK2 WT-MEK5 142 | MEKK2wt confirm inactive | MEKK2mut confirm inactive | MEKK3 confirm inactive
O=C(O)C1CC(=O)N(c2ccc(OCc3ccccc3)cc2)C1 (stereo not drawn)	MEKK3 PB1 HTS 72[inhibitor] | MEKK2wt confirm inactive | MEKK2mut confirm inactive | MEKK3 confirm inactive
O=c1sc2ccccc2c(=O)n1Cc1ccccc1F	MEKK3 PB1 HTS 139 | MEKK2wt confirm inactive | MEKK2mut confirm inactive | MEKK3 confirm inactive
C(=C\c1nc(-c2cccnc2)no1)/c1ccccc1	SKN-1 inh 65.7, MEKK2 WT-MEK5 6.0[inhibitor], MEKK3 PB1 HTS 3.0[inhibitor] | MEKK2wt confirm inactive | MEKK2mut confirm inactive | MEKK3 confirm inactive
CCN(CC(=O)Nc1ccccc1C(F)(F)F)C(=O)c1ccccc1OCc1ccc(F)cc1	none (no result: MEKK2mut PB1 HTS, MEKK2 WT-MEK5, MEKK3 PB1 HTS)
COc1ccccc1C(c1c(O)nc(SC)[nH]c1=O)c1c(O)nc(SC)[nH]c1=O	none (no result: MEKK2mut PB1 HTS, MEKK2 WT-MEK5, MEKK3 PB1 HTS)
Cc1ccc(-n2nc(C)c3c(C)c(CCC(=O)Nc4ccc(CN5CCCC5)cc4)c(C)nc32)cc1	MEKK2 WT-MEK5 191.0 | MEKK2wt confirm inactive | MEKK2mut confirm inactive | MEKK3 confirm inactive
NC(=O)c1ccccc1NC(=O)C1CCCO1 (stereo not drawn)	none
O=[N+]([O-])c1ccc(C[n+]2cccc3ccccc32)cc1	MEKK2mut PB1 HTS 98 | MEKK2wt confirm inactive | MEKK2mut confirm inactive | MEKK3 confirm inactive
CCCn1nnc(NC(=O)c2cccc(Cl)c2)n1	none
Cc1ccc(-c2ccc(=O)n(Cc3c(F)cccc3Cl)n2)cc1	none
Cc1ccc(S(=O)(=O)NCc2ccc(C(=O)N3CCN(c4ccc([N+](=O)[O-])cc4)CC3)cc2)cc1	none
Cc1ccc(C)n1-c1ccc(C(=O)NCc2ccncc2)cc1	MEKK3 PB1 HTS 50[inhibitor] | MEKK2wt confirm inactive | MEKK2mut confirm inactive | MEKK3 confirm inactive
O=C(CCCOc1ccccc1)NCCc1nc2ccccc2[nH]1	MEKK3 PB1 HTS 74[inhibitor] | MEKK2wt confirm inactive | MEKK2mut confirm inactive | MEKK3 confirm inactive
